Consider six compounds from ChEMBL document CHEMBL1961873, “Compounds: GSK PKIS; Assays: Nanosyn kinase panel” (2012).

The target of assay [1] is T1, 3-phosphoinositide-dependent protein kinase 1 (Homo sapiens) (UniProt O15530).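 Further: values are mean inhibition of PDK1.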
T1 sequence (whole entry): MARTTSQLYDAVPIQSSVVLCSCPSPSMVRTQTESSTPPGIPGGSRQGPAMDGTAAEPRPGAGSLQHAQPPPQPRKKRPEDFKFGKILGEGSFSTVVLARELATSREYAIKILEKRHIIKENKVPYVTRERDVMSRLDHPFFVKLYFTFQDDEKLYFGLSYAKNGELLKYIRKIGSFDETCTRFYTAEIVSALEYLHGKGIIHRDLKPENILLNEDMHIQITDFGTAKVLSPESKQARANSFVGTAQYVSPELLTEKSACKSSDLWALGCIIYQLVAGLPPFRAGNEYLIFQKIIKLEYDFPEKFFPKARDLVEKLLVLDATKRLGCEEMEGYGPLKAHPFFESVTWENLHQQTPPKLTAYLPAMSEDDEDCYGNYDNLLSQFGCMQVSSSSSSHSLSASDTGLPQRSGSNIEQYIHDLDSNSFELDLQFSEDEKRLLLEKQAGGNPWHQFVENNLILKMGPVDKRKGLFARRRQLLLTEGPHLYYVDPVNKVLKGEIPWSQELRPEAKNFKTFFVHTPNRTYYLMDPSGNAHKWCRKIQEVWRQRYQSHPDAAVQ
The conditions noted are these: at 0.1 µM.

In assay [2] the target is cAMP-dependent protein kinase catalytic subunit alpha (Homo sapiens) (UniProt P17612). The conditions noted are these: at 0.1 µM.
The target is the same in assay [3]. The conditions noted are these: at 1 µM.
Assay [4] addresses Protein kinase C alpha type (Homo sapiens) (UniProt P17252). The conditions noted are these: at 0.1 µM.
For assay [5] the target is unchanged. The conditions noted are these: at 1 µM.
In assay [6] the target is Protein kinase C beta type (Homo sapiens) (UniProt P05771). The conditions noted are these: at 0.1 µM.
Chain of Protein kinase C beta type (Homo sapiens) (P05771 2-671 limits assumed): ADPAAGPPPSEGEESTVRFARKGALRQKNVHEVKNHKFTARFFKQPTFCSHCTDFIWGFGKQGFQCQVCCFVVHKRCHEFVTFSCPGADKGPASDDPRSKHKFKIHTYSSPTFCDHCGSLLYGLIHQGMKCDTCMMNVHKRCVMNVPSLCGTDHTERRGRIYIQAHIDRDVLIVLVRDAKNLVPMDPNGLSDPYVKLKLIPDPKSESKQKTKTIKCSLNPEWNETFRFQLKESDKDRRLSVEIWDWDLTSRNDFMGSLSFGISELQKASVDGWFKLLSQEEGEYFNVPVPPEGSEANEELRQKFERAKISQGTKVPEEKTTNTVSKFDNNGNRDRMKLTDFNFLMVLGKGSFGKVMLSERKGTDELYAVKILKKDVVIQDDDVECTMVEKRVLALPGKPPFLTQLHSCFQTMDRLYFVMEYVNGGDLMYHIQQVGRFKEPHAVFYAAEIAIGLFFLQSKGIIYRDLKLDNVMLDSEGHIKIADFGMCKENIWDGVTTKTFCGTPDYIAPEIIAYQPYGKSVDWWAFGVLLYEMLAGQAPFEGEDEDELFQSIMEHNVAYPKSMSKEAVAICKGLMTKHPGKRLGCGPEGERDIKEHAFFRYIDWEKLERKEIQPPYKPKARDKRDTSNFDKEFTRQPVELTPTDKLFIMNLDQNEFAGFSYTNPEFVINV
The target is the same in assay [7]. The conditions noted are these: at 1 µM.
Assay [8] addresses Protein kinase C eta type (Homo sapiens) (UniProt P24723). The conditions noted are these: at 0.1 µM.
The target is the same in assay [9]. The conditions noted are these: at 1 µM.
Assay [10] addresses Protein kinase C gamma type (Homo sapiens) (UniProt P05129). The conditions noted are these: at 0.1 µM.
Assay [11] shares this target. The conditions noted are these: at 1 µM.
Assay [12] deals with T2, Protein kinase C iota type (Homo sapiens) (UniProt P41743).
T2 sequence (whole entry): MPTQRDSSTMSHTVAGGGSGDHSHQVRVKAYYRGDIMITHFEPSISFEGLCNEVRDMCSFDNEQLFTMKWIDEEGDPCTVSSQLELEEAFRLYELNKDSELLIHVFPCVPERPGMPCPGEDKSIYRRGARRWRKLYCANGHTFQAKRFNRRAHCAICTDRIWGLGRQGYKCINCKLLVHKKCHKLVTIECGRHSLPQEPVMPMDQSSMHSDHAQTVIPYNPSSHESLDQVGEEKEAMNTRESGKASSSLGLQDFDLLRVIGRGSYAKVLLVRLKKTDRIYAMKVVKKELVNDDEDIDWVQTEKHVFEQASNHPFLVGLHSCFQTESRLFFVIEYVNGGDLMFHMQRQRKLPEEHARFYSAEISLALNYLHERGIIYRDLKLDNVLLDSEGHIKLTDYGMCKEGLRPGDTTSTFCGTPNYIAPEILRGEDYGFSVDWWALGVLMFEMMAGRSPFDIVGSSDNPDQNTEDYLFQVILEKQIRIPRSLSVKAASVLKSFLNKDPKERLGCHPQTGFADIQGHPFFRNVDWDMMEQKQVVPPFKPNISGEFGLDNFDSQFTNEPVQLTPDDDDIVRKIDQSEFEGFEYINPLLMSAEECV
The conditions noted are these: at 0.1 µM.

The target of assay [13] is T2, Protein kinase C iota type (Homo sapiens). The conditions noted are these: at 1 µM.
Assay [14] concerns the target Protein kinase C theta type (Homo sapiens) (UniProt Q04759). The conditions noted are these: at 0.1 µM.
For assay [15] the target is unchanged. The conditions noted are these: at 1 µM.
Assay [16] deals with Protein kinase C beta type (Homo sapiens) (UniProt P05771). The conditions noted are these: at 0.1 µM. The source holds these as a separate data set.
Assay [17] has the same target. The conditions noted are these: at 1 µM. The source holds these as a separate data set.
Assay [18] has as its target T3, Serine/threonine-protein kinase D1 (Homo sapiens) (UniProt Q15139).
T3 sequence (whole entry): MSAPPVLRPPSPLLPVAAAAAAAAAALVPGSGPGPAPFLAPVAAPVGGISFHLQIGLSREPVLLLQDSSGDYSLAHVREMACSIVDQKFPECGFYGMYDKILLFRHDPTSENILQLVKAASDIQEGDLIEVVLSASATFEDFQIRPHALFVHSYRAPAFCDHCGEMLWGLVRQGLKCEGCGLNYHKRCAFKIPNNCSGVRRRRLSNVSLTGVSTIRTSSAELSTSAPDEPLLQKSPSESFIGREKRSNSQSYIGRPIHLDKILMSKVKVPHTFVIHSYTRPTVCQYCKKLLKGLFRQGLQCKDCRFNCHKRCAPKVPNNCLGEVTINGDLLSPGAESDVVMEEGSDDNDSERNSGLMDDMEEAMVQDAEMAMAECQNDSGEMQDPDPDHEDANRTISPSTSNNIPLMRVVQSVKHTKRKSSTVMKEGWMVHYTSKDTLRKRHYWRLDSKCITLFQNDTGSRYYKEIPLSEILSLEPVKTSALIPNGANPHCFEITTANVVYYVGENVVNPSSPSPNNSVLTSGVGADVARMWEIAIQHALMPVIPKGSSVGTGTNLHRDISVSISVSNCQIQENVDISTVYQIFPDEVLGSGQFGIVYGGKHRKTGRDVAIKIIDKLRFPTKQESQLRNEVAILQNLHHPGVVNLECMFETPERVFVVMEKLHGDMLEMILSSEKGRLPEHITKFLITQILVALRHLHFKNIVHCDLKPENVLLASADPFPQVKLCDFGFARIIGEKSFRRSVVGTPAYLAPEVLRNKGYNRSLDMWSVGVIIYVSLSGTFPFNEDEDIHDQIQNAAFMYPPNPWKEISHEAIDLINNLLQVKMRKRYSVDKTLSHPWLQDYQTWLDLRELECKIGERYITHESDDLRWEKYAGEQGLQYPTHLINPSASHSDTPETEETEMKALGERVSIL
The conditions noted are these: at 0.1 µM.

The target in assay [19] is T3, Serine/threonine-protein kinase D1 (Homo sapiens). The conditions noted are these: at 1 µM.
Assay [20] deals with T4, Serine/threonine-protein kinase D2 (Homo sapiens) (UniProt Q9BZL6).
T4 sequence (whole entry): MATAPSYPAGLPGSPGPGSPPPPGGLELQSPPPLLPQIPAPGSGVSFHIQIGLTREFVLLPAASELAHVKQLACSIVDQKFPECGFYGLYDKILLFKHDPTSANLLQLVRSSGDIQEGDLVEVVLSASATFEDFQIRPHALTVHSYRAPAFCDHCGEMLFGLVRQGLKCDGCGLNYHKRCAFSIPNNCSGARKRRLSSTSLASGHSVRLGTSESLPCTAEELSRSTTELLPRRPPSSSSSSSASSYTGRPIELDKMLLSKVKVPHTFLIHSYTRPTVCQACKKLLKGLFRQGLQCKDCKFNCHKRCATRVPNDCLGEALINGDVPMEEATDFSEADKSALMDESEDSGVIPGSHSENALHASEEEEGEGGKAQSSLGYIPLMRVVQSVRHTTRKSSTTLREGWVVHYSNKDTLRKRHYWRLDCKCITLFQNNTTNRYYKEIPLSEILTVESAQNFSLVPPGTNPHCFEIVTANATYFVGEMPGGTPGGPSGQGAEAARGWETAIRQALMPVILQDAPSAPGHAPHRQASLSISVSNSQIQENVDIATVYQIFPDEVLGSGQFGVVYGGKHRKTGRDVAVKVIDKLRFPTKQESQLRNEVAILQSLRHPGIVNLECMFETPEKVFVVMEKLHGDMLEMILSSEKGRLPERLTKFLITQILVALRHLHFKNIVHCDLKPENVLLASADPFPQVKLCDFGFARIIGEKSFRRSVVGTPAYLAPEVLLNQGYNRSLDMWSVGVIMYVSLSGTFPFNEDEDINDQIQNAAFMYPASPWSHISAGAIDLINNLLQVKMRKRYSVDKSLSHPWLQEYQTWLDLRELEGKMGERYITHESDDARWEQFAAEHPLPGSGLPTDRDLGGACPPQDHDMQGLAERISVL
The conditions noted are these: at 0.1 µM.

Chain of Protein kinase C theta type (Homo sapiens) (Q04759 whole entry, looked up): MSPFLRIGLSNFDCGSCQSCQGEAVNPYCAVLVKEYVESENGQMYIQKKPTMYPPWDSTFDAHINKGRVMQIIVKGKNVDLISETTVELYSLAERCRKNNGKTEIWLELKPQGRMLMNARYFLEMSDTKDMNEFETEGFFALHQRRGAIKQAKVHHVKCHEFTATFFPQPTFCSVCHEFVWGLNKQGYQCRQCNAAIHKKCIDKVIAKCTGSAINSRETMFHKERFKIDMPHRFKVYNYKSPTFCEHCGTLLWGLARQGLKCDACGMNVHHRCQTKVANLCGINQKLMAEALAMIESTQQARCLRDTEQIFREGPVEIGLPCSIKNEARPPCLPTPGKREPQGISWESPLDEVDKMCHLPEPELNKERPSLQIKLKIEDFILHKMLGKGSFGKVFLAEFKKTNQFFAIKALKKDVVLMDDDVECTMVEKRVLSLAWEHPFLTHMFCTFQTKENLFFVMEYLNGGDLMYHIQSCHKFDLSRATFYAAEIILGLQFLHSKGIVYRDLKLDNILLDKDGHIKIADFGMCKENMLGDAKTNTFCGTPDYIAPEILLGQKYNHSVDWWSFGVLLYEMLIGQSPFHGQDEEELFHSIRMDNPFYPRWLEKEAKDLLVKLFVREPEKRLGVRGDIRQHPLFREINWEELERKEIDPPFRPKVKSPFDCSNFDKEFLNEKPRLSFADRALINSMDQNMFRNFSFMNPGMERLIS
Chain of Protein kinase C eta type (Homo sapiens) (P24723 whole entry): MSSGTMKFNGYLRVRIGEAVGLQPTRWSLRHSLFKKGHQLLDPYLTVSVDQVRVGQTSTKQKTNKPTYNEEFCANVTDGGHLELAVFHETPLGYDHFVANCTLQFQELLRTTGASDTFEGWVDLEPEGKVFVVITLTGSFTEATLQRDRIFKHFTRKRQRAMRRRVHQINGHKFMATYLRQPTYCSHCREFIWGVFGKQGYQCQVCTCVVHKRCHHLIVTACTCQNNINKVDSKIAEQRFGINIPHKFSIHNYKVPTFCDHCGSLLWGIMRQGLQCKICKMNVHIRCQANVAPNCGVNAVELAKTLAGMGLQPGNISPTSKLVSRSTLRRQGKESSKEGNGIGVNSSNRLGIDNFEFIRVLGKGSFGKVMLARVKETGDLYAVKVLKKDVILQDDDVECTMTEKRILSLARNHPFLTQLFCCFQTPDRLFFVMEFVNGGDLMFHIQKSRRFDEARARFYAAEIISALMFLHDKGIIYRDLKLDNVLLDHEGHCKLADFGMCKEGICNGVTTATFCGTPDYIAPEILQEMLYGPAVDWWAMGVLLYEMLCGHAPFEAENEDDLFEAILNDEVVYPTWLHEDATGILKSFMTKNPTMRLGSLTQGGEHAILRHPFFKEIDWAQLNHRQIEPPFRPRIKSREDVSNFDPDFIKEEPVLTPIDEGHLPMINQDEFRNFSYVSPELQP

On to `COc1ccc(-c2coc3ncnc(N)c23)cc1`, for which the inhibition in assay [1] was 0.68%; in assay [2], 1.5%; in assay [3], 1.74%; in assay [4], 0.29%; in [5] it was 1.92%; in [6] it was -0.46%. Further, the inhibition in assay [7] is -0.25%; in assay [8], 3.06%; in assay [9], 2.62%; in assay [10], 0.83%; in [11], 3.98%; in assay [12], 1.44%. Further, the inhibition in [13] turned out to be 3.36%; in assay [14] it was 1.7%; in assay [15], 1.28%; in assay [16], 1.62%; in assay [17], 2.4%; in assay [18], 4.27%. Moreover, the inhibition was 6.99% in assay [19] and 4.87% in [20].

`CCn1c(-c2nonc2N)nc2cncc(C(=O)N3CCNCC3)c21`: the inhibition in assay [1] was found to be 2.8%; in [2] it was 4.17%; in assay [3], 8.74%; in [4] it was 0.92%; in assay [5], 1.73%; in [6] it was 2.12%. Further, the inhibition amounted to 4.3% in assay [7]; 6.14% in [8]; 4.16% in [9]; 1.3% in assay [10]; 0.03% in assay [11]; 1.74% in assay [12]. The inhibition in [13] is 0.89%; in assay [14], 3.06%; in assay [15], 3.7%; in [16] it was 1.85%; in [17], 3.67%; in assay [18] it was 5.23%. The values for the inhibition in assay [19] and in assay [20] were 6.72% and 5.57%, respectively.

Turning to `CCN1CCC(CC(=O)Nc2n[nH]c3nc(-c4cccs4)c(Br)cc23)CC1`, the inhibition in assay [1] is -2.02%; in assay [2], -1.4%; in assay [3] it was 1.75%; in assay [4] it was -0.16%; in [5], 0.74%; in assay [6], 2.07%. Moreover, the inhibition in assay [7] is 1.35%; in assay [8] it was -3.78%; in [9] it was 0.16%; in [10], -1.57%; in assay [11], 1.17%; in assay [12] it was -1.06%. The inhibition in assay [13] is -1%; in [14], -1.26%; in [15], -0.68%; in assay [16] it was -1.4%; in assay [17] it was 2.84%; in assay [18], -1.83%. Moreover, the inhibition is -1.4% in assay [19] and -2.1% in assay [20].

Turning to `CC(=O)Nc1cccc(C#Cc2cncnc2Nc2ccc(OCc3cccc(F)c3)c(Cl)c2)n1`, the inhibition in assay [1] is -0.76%; in [2], 2.4%; in [3] it was 4.87%; in [4] it was 1.1%; in assay [5], 0.59%; in assay [6] it was 5.03%. In addition, the inhibition amounted to 8.84% in assay [7]; 0.65% in assay [8]; 3.65% in [9]; 2.74% in assay [10]; 1.63% in assay [11]; 0.57% in [12]. Also, the inhibition is -0.05% in [13]; 1.96% in assay [14]; 3.96% in assay [15]; 2.66% in assay [16]; 2.15% in [17]; -0.03% in [18]. The results for the inhibition in assay [19] and in assay [20] were -2.44% and -1.45%, respectively.

For the compound `Nc1ncnc2occ(-c3ccc(NC(=O)Nc4cc(C(F)(F)F)cc(C(F)(F)F)c4)cc3)c12`, the inhibition is 1.59% in assay [1]; 0.91% in [2]; 0.7% in assay [3]; 0.06% in assay [4]; 0.45% in [5]; -0.8% in [6]. Moreover, the inhibition was -1.24% in [7]; 1.47% in assay [8]; -0.03% in [9]; 3.16% in [10]; -0.32% in [11]; 0.16% in assay [12]. The inhibition in assay [13] was 2.82%; in assay [14], 0.72%; in [15] it was -1.36%; in assay [16], 0.68%; in assay [17], 0.44%; in assay [18], 1.17%. The inhibition is 1.94% in assay [19] and 1.61% in assay [20].

For `COc1cc2ncn(-c3cc(O[C@@H](C)c4ccccc4Cl)c(C(N)=O)s3)c2cc1OC`, the inhibition in assay [1] came to 0.82%; in assay [2], 4.37%; in assay [3] it was 4.38%; in assay [4] it was 1.75%; in assay [5] it was 3.87%; in assay [6], 3.42%. Further, the inhibition in assay [7] is 4.55%; in assay [8], 5.28%; in assay [9] it was 3.1%; in [10], 3.01%; in assay [11], 1.93%; in assay [12] it was 3.86%. For the same compound, the inhibition in assay [13] was 4.88%; in assay [14], 2.16%; in [15], 3.24%; in [16], 1.99%; in [17] it was 5.36%; in [18], 5.25%. Further, the inhibition in [19] amounted to 6.69%; in assay [20], 4.18%.

As usually defined, the inhibition is the drop in the measured response relative to a control, in per cent.
